Screen size: about 310,000 compounds; about 14,000 (4.5%) showed an effect of 50% or more. Effects have a minus sign here. This is one part of a sample in which strong results are shown more often than they occur.
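Further: peak tail current of the secondary pulse compared with the same well before compound.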

For this assay, the target named is human ether-à-go-go-related gene (hERG) potassium channel (human, UniProt Q12809). Put plainly: primary screen, population patch clamp on CHO cells stably expressing hERG; higher = less effect of the substance.
Sequence of human ether-à-go-go-related gene (hERG) potassium channel (Q12809 whole entry, looked up): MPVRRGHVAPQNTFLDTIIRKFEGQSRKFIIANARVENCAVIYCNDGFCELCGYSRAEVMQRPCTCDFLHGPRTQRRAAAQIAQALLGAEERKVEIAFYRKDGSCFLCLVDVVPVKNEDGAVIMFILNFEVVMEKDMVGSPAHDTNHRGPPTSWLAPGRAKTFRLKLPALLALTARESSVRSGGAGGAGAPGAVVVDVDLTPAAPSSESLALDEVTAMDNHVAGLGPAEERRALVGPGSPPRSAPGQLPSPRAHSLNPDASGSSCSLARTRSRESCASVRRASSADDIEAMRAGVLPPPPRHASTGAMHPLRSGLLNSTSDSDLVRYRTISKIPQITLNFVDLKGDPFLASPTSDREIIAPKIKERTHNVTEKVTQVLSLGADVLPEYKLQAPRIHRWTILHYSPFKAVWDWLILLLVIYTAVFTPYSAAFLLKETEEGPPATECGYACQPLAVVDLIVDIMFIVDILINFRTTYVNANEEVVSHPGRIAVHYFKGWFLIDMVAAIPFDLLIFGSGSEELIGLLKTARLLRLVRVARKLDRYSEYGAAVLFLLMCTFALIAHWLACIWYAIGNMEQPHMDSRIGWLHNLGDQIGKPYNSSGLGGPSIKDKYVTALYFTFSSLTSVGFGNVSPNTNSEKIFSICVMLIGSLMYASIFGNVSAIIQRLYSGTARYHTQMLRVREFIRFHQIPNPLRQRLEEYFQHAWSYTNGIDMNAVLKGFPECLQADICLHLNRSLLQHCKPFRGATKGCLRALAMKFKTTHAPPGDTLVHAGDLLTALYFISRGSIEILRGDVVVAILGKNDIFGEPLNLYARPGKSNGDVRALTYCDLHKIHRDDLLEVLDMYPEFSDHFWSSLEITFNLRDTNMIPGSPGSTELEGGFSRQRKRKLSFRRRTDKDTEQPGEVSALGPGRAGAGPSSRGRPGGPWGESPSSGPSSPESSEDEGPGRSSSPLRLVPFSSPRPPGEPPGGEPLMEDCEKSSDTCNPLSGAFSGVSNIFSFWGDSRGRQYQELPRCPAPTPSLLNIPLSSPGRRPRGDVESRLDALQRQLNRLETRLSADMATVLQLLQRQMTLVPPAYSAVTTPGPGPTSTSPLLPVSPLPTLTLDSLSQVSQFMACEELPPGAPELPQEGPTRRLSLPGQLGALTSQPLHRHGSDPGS
On to `COc1cc2ccccc2cc1C(=O)N1CCN(c2ccccc2O)CC1`, for which the “hERG current change (%, negative = inhibition) at 10uM” value was -59.7%.
With `Cc1nc2ncnn2c(N2CCCC(C(=O)Nc3ccc4c(c3)CCC4)C2)c1C` (centres unmarked) the figure was -53%; with `CCOC(=O)C1=C(C)NC(=S)NC1c1ccc(-c2cccc(Cl)c2C)o1` (centres unmarked), 14.4%; with `Cc1ccccc1SCC(=O)N1CCN(c2ccc(C(F)(F)F)cn2)CC1`, -38%.
With `COc1ccc(C2=NS(=O)(=O)N(C)C(C(=O)N3CCOCC3)=C2)cc1OC` the figure was -2.16%.
In the case of `CCOCCn1c(=O)c2c(nc3n2CCCN3CCc2ccccc2)n(C)c1=O` it was -22.8%; in that of `COc1ccc(-n2ncc3c2CC(C)(C)CC3NC(=O)c2ccnn2C)cc1` (centres unmarked), -78%; in that of `COc1cccc(-n2c(COc3ccccc3C)nnc2SCC(=O)O)c1`, 1.56%.
On to `c1ccc(-n2nnnc2Cc2nnnn2-c2ccccc2)cc1`, for which the “hERG current change (%, negative = inhibition) at 10uM” value is 50.3%.
Turning to `COCCCn1c(C(=O)N2CC(C)OC(C)C2)cc2c(=O)n3ccccc3nc21` (centres unmarked), the “hERG current change (%, negative = inhibition) at 10uM” value is on record as -9.36%.
With `CN(C)S(=O)(=O)c1ccc(N2CCCC2)c(C(=O)Nc2ccccc2F)c1` the figure was -14.7%.
On to `O=C(Nc1ccnn1C1CCN(Cc2cccc(F)c2F)CC1)C1CCCC1`, for which the “hERG current change (%, negative = inhibition) at 10uM” value is given as -23.2%.
With `COc1ccc(CN2CCCC(N3CCN(c4ccc(OC)cc4)CC3)C2)cc1` (centres unmarked) the figure was -45%.
With `Cc1cccc(Cn2c(N3CCc4ccccc4C3)nc3c2c(=O)[nH]c(=O)n3C)c1` the figure was -4.89%; with `CCC(=O)N1CCN(c2ccc(Cl)cc2NC(=O)Cc2ccccc2)CC1`, -46.3%.
With `O=C(NCCCN1CCOCC1)c1cnn2c(-c3ccccc3)cc(-c3ccccc3)nc12` the figure was -41.3%; with `O=C(Nc1ccc(-c2nc3ccc(NC(=O)c4cccs4)cc3[nH]2)cc1)c1cccs1`, 18.1%; with `O=C(N/N=C/c1coc2ccccc2c1=O)c1ccccc1Br`, -0.324%.
With `COc1ccc(CN2CCc3ccc(NC(=O)CCc4ccccc4OC)cc3C2)c(O)c1`, the “hERG current change (%, negative = inhibition) at 10uM” value amounted to -35.2%.
In the case of `O=C(O)CC1SC(=Nc2cccc(C(F)(F)F)c2)NC1=O` (centres unmarked) it was 5.13%; in that of `N=C1c2ccccc2CN1c1ncccn1`, -10.6%; in that of `Br.Cc1cccc(C2CN(C)CCc3c2cc(O)c(O)c3Cl)c1` (centres unmarked), -51.1%.
With `Cc1cc(C)n(C(=O)CNC(=O)C2COc3ccccc3O2)n1` (centres unmarked) the figure was 14.5%; with `O=C(N/N=C/c1cccc([N+](=O)[O-])c1)c1ccc2c(c1)OCCO2`, 7.63%; with `Cc1sc2nc(CN3CCCC3)nc(N3CCN(C(=O)c4ccco4)CC3)c2c1C`, -68.6%.
Take `CCN1/C(=C/c2ccc3cc(C)ccc3[n+]2CC)Sc2ccc3sccc3c21.[I-]`: the “hERG current change (%, negative = inhibition) at 10uM” value was -44.5%.
Consider `COc1ccccc1C(=O)Nc1nc(-c2cccs2)c(NC(C)=O)s1`, for which the “hERG current change (%, negative = inhibition) at 10uM” value was -7.05%.
As for `COC(=O)c1ccc(COc2ccc(C)c(C)c2)o1`, the “hERG current change (%, negative = inhibition) at 10uM” value is 12.3%.
For `CC(=O)N1CCN(c2ccccc2NC(=O)c2ccco2)CC1`, the “hERG current change (%, negative = inhibition) at 10uM” value was -38.9%.
With `Cc1ccc(C)c(S(=O)(=O)N2CCCC2CNC(=O)C(=O)NCCc2ccco2)c1` (centres unmarked) the figure was -21.2%; with `COC(=O)c1cc(-c2ccc(Br)cc2)on1`, 8.48%; with `OC(CCN1CCOCC1)c1ccccc1` (centres unmarked), 4.54%.
With `Cc1ccc(S(=O)(=O)Nc2cccc(C(=O)NC3CCN(Cc4ccccc4)CC3)c2)cc1F` the figure was -80.6%; with `Cc1nn(Cc2cccc(C(=O)Nc3ccn(Cc4ccccc4F)n3)c2)c(C)c1[N+](=O)[O-]`, 6.24%; with `CCOC(=O)C(=O)Nc1ccc(OCc2ccccc2)cc1`, 20.2%.
In the case of `Cc1cc(C)n(/N=C/c2ccccc2)c(=O)c1C#N` it was 17%; in that of `COc1ccccc1CNC(=O)CSc1nc2ccccc2c(=O)n1CCCN1CCOCC1`, -56%.
Turning to `CC(Sc1nc2ccccc2c(=O)n1CC1CCCO1)C(=O)N(C)Cc1ccccc1` (centres unmarked), the “hERG current change (%, negative = inhibition) at 10uM” value is -59.8%.
With `CCCOc1ccc(C(=O)NNC(=O)c2cccc(S(=O)(=O)N3CCN(C(C)=O)CC3)c2)cc1OC` the figure was -13.8%.
As to `COc1ccc2c(c1)CC(N1CCN(C)CC1)c1cc(OC)ccc1S2.O=C(O)/C=C\C(=O)O` (centres unmarked), the “hERG current change (%, negative = inhibition) at 10uM” value is -25.9%.
In the case of `c1ccc(N2CCN(c3nc4ccccc4[nH]3)CC2)nc1`, the “hERG current change (%, negative = inhibition) at 10uM” value was -64.4%.
For the compound `CCCCC(=O)N1CCCC(c2nc3c(nnn3Cc3cc(C)ccc3C)c(=O)[nH]2)C1` (centres unmarked), the “hERG current change (%, negative = inhibition) at 10uM” value is -52.2%.
In the case of `CCOc1cc(N2CCOCC2)c(OCC)cc1NC(=O)COC(=O)c1cc(C)cc(C)c1`, the “hERG current change (%, negative = inhibition) at 10uM” value was determined as -3.29%.
Consider `O=C(CCN1c2ccccc2Sc2ccccc21)OCC(=O)N1CCN(C(=O)c2ccco2)CC1`, for which the “hERG current change (%, negative = inhibition) at 10uM” value is reported as -66%.

(Values after PMC4336329 (PLoS ONE, 2015).)
